Compound activity from PubChem.
NPSR antag = neuropeptide S receptor (human) antagonism, cAMP | 220,000 compounds, 1% hits | CHO-NPSR cells, cAMP TR-FRET, antagonist mode | Potency, µM (doses to about 38.3 µM), hits mostly inhibitors; note: nearly all actives have a fitted effect of over 50% in size
Target sequence (Q6W5P4 whole entry, looked up): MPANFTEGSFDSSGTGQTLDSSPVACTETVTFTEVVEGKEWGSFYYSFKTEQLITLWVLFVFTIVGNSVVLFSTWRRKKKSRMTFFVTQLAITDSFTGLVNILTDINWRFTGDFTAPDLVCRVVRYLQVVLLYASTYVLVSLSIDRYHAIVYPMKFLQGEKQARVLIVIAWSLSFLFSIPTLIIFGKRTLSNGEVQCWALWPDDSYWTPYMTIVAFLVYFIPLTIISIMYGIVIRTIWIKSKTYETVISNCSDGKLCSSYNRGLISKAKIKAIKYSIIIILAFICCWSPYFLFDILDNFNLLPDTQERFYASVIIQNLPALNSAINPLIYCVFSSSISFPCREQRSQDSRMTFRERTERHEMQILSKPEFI
HTT ATP protect = cytoprotection in Huntington HTT-Q103 PC12 cell model. Potency, µM (top dose mostly 56.4 µM), usual class: activators. AID 1471. PC12 HTT-Q103 induced, cytoprotection, ATP luminescence, 40 h. 230,000 compounds, 0.14% hits; note: nearly all actives have a fitted effect of over 45% in size
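Huntington model: PC12 line, ecdysone-inducible HTTQ103 exon1–GFP, tebufenozide 100 nM. Test articles in a dose series. Endpoint luminescence from cellular ATP.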
HttQ103 aggreg = mutant huntingtin aggregation inhibition | PC12 HttQ103-GFP aggregates, Acumen cytometry, 40 h | Potency, µM (doses to about 46.1 µM), usual class: inhibitors | 220,000 compounds, 1.1% hits | AID 1688; note: nearly all actives have a fitted effect of over 60% in size
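Aggregate formation scored by laser-scanning cytometer (488 excitation, 500–530 emission) in lysed PC12 cells expressing Q103-GFP after 100 nM tebufenozide induction; library tested in dose series, with ATPLite reagent added in the multiplex.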
ERK EGF inh = blocks ERK signaling stimulated by EGF; HEK293-V1b, EGF-stimulated phospho-ERK AlphaScreen; Potency, µM (series often up to 11.5 µM), actives largely listed as inhibitors; 130,000 compounds, 0.41% hits; note: nearly all actives have a fitted effect of over 55% in size
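HEK293 cells stably expressing V1b receptor, serum-reduced (1% FBS) overnight, got compound for 30 min at 37C, then 25 nM EGF for 5 min. Lysate phospho-ERK read by AlphaScreen SureFire; AC50 from Hill fits.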
IMPase Li inh = membrane-permeable IMPase blocker, potentiated with lithium | 210,000 compounds, 0.35% hits | AID 1457 | Potency, µM (titrated, usually from 59.4 µM), hits mostly inhibitors | CHO-M1 cells, IP1 TR-FRET (IP-One), carbachol + lithium;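 note: IP1 builds up when IMPase is blocked and the TR-FRET signal falls; nearly all actives have a fitted effect of over 50% in size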
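Concentration–response in CHO-M1 cells, lithium-potentiated; 30 min at 37C. IP1 detected by competitive TR-FRET after 10 min lysis at RT. Hill-fitted AC50.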
Numbers stand for hits; n = inactive; u = inconclusive; x = no result given; [ ] = another dose, or the depositor's remark. Sampled rows, rich in hits. Any-hit rate of the full collection: about 1.9%. Calls come from the whole dose curve; as a rule, active = well fitted curve in the direction sought with a large enough effect; inconclusive = small, poorly fitted or top-dose-only effect, or another doubt; inactive = no such curve, though single readings can be large; an effect the other way counts as inactive or inconclusive.

SMILES	NPSR antag	HTT ATP protect	HttQ103 aggreg	ERK EGF inh	IMPase Li inh
COc1cccc(NC(=S)N(CCCN2CCOCC2)Cc2cn(C)c3ccccc23)c1	n	n[10 µM]	11µM	n	n
CCCn1c(-c2ccc(F)cc2)nc2c(NCC3CCN(C)CC3)nc(C)nc21	x	n	x	n	n
Cc1cn([C@H]2C=C[C@H](CO)O2)c(=O)[nH]c1=O	x	n[1.9 µM]	x	x	x
CCc1c(C)nc2ncnn2c1Nc1ccc(C)c(C)c1	n	n[10 µM]	u	22µM	n
O=C(O)/C=C\[C@H](O)c1ccc(Cl)cc1	x	n[1.9 µM]	x	x	x
CCOC(=O)c1c(-c2ccc(Cl)cc2)csc1NC(=O)CNCc1ccco1	10µM	n[10 µM]	n[9.22 µM]	n	x
COc1cc2c(cc1O)-c1ccccc1CN(C)C2	x	n	x	n	n
O=C(CN1C(=O)C2CCCCC2C1=O)Nc1nc(-c2ccccn2)cs1 (centres undefined)	n	n	11µM	x	n
COC(=O)N1C2CC(=O)O[C@@H]3c4cc5c(cc4[C@]1(C)[C@@]3(Br)c1ccccc12)OCO5	x	n[10 µM]	x	x	n
C=CC[n+]1c(-c2ccccc2)csc1NC(C)(C)C	n	n[10 µM]	n	n	n
O=c1[nH][nH]cc1C=Nc1ccc(Cl)cc1Cl	n	n	n	n	n
Cc1ccc2oc(-c3ccc(C)c(NC(=O)Cc4cccs4)c3)nc2c1	n	n	n	x	12.6µM
O=C(Nc1ccc(Cc2ccncc2)cc1)c1ccc(S(=O)(=O)N2CCCC2)cc1	n	x	11µM	u	n
Cc1oc(C)c2c(=O)ccc3c(c12)OC(N)=C(C#N)C3c1ccccc1 (centres undefined)	n	n[10 µM]	n	x	n
COc1ccc(C(=O)[C@]2(C)C=C(c3ccc(OC)cc3)[C@H](C)C2)cc1	x	35µM	x	n	n
COc1ccc(-c2csc(NC(=O)c3ccccc3NS(=O)(=O)c3ccc(C)cc3)n2)cc1	n	n[10 µM]	u	u	n
O=C(Oc1c(CN2CCOCC2)cc(Cl)c2cccnc12)c1ccccc1F	7.9µM	n[10 µM]	u	n	n
CCOc1ccccc1OCCCC(=O)N(C)CC(=O)Nc1cc(C)ccc1C	n	n	n	n	n
C[C@@H]1C[C@](C)(C(=O)c2ccc3c(c2)OCO3)C=C1c1ccc2c(c1)OCO2	x	n	x	n	n
N#Cc1cc2sc3nnc(-c4ccncc4)n3c2cc1C#N	n	13µM	x	x	n
Cc1ccc(C[C@H](Cc2nc3ccccc3[nH]2)c2nc3ccccc3[nH]2)cc1	x	n	x	x	x
Cc1ccc(Nc2cc(C)nn2-c2nc(C)cc(C)n2)cc1	0.79µM	n[4.97 µM]	u	x	n
C/C=C/C(=O)Nc1nnc(-c2ccccc2C)s1	n	n[10 µM]	n[9.22 µM]	n	10µM
CCCOc1ccc(Br)cc1-c1cc(-c2ccc(Cl)cc2)[nH]c1-c1ccncc1	x	n	x	n	n
N#Cc1cc(-c2ccc(Cl)cc2)cnc1Sc1ccc(F)cc1	n	n	n	x	25.1µM
SMILES	NPSR antag	HTT ATP protect	HttQ103 aggreg	ERK EGF inh	IMPase Li inh
CC1C/C(=C\c2cccnc2)C(=O)/C(=C/c2cccnc2)C1 (centres undefined)	n	n[10 µM]	3.55µM	u	n
Cc1cccc2cc(C#N)c(SCC(=O)NCc3cccs3)nc12	7.9µM	n[10 µM]	n	n	7.9µM
CCOc1ccc(/C(O)=C2/C(=O)C(=O)N(c3ncccn3)C2c2ccc(C)cc2)cc1 (centres undefined)	n	n[10 µM]	n[9.22 µM]	n	x
COc1ccc(C(=O)C2CCCN(Cc3c(C)[nH]c4ccccc34)C2)c(OC)c1 (centres undefined)	n	n[10 µM]	35µM	n	n
COc1ccc(NC(=O)N2CC[C@@]3(CCCNC3)C2)cc1	x	n	x	n	n
COc1ccc(-c2cc(=O)c3c(O)cc(O)c(-c4cc(-c5cc(=O)c6c(O)cc(O)cc6o5)ccc4OC)c3o2)cc1	x	x	x	n	n
CC(=O)Nc1ccc(OC(=O)c2ccccc2OC(C)=O)cc1	x	n	n	x	x
Cc1cc(=O)[nH]c(N2CCOCC2)n1	n	x	x	n	n
Cn1c(=O)c(-c2ccccc2)nc2cnc(Oc3ccccc3)nc21	x	n	x	n	n
O=C1c2ccccc2-c2cccc(C(=O)N3CCCCC3)c21	n	n[10 µM]	n[9.22 µM]	n	x
N#CCCn1c(=O)c(-c2cccs2)nc2cnc(Oc3ccccc3)nc21	x	n	x	n	u
COc1cc(OC)c2c(c1)OC(c1ccccc1)CC2=O (centres undefined)	x	n[1.9 µM]	x	n	n
Cc1oc(C)c2c(=O)ccc3c(c12)OC(N)=C(C#N)C3c1ccccc1Cl (centres undefined)	10µM	n	u	x	n
